Screening results deposited in PubChem BioAssay by National Center for Advancing Translational Sciences (NCATS).
Hits are enriched below; roughly 11% of the tested compounds scored in any of these assays.
Vaccinia mCherry – inhibitors of vaccinia virus infection (mCherry reporter signal) | Vaccinia virus mCherry reporter infection, fluorescence | Potency, µM (highest dose often 36.5 µM), for the others: at the highest dose activity change, negative = inhibition, hits mostly inhibitors | 0.63% of 310,000 active | AID 720579; calls by dose curve; tested in A549 cells; also: % is scaled to controls: 0 for no effect and ±100 for the full control effect; nearly all actives have a fitted effect of over 35% in size
HCV inhibitor – blocks hepatitis C virus | Huh7.5.1 HCVcc-Cre infection, luciferase reporter, 44 h | Potency, µM (highest dose often 41.8 µM), for inactives: top-dose activity change, negative = inhibition, actives largely listed as inhibitors | 3.4% of 340,000 active | AID 651820; also: % is scaled to controls: 0 for no effect and ±100 for the full control effect
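After 44 h co-culture of compound, cells and HCVcc-Cre (~0.5 moi), substrate is added for 15 min at room temperature and luciferase measured over 15 sec. Cells were seeded at 1,000/well and pre-cultured 4 h.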
Pf growth 96h – P. falciparum growth inhibition at 96 hours | P. falciparum luciferase reporter growth, 96 h | Potency, µM (titrated, usually from 28.7 µM), for the others: top-dose activity change, negative = inhibition, usual class: inhibitors | 6.9% of 320,000 active | AID 504834; also: % is scaled to controls: 0 for no effect and ±100 for the full control effect
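Delayed-death screen, second-generation endpoint: infected erythrocytes, 2% hematocrit, 0.05% parasitemia final; 96 hours at 37 C, 5% CO2; luciferase detection reagent; luminescence decrease equals reduced growth.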
Pf growth 48h – inhibits P. falciparum growth in the first generation, 48 h; P. falciparum luciferase growth in erythrocytes, 48 h; Potency, µM (doses to about 28.7 µM), without a hit: top-dose activity change, negative = inhibition, hits mostly inhibitors; 5.9% of 310,000 active; AID 504832; also: % is scaled to controls: 0 for no effect and ±100 for the full control effect
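Luciferase-expressing parasites in RBCs, 2% Hct / 0.1% parasitemia final; RPMI 1640 + 0.5% Albumax; 37 C, 5% CO2, one generation; luminescence read-out, lower signal = inhibition.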
NS1 inh – inhibitors of influenza NS1 protein function; 0.4% of 270,000 active; Potency, µM (highest dose often 46.1 µM), for the others: at the highest dose activity, positive = more growth; calls by dose curve; also: actives are rising curves; nearly all actives have a fitted effect of over 50% in size
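Recovery from NS1-induced slow growth read by OD600 in budding yeast switched to galactose assay medium (pH 6.0, -URA) at 1:100 dilution. Compound 23 nl per well; the matching strain lacking NS1 serves as control.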
VACV Venus inh – inhibitors of vaccinia virus (Venus reporter); Vaccinia virus Venus reporter expression, fluorescence; Potency, µM (titrated, usually from 36.5 µM), for inactives: at the highest dose activity change, negative = inhibition, most hits filed as inhibitors; 0.46% of 330,000 active; AID 720580; calls by dose curve; tested in A549 cells; also: % is scaled to controls: 0 for no effect and ±100 for the full control effect; nearly all actives have a fitted effect of over 30% in size
Active calls of the source: *; i = inactive; ? = inconclusive; · = not tested or not shown; ! = not confirmed by another sample; [ ] = another dose, or the depositor's remark. Unless noted, calls follow the shape of the dose curve; as a rule, active = well fitted inhibition curve with a large enough effect; inconclusive = small, poorly fitted or top-dose-only effect, or another doubt; inactive = no such curve, though single readings can be large or run the other way. Potency is read from the fitted curve at half-maximal effect.

SMILES	Vaccinia mCherry	HCV inhibitor	Pf growth 96h	Pf growth 48h	NS1 inh	VACV Venus inh
Cc1cc(N2CCCC(C(=O)Nc3cccc(Cl)c3)C2)n2ncnc2n1 (configuration not stated)	-5%	-15%	15µM*	-2%	-1%	-14%
COc1ccc(C)cc1S(=O)(=O)N1CCN(C(=O)c2ncoc2-c2cccc(F)c2)CC1	-30%	?	0.66µM*	2%	-47%	-26%
CCOc1ccc(CCNC(=O)CN2CCN(Cc3ccc(Cl)cc3)C2=O)cc1OCC	-8%	·	·	·	·	2%
CC(C)(C)OC(=O)N1CCC(CC2CC(c3ccccc3)=NO2)(C(=O)O)CC1 (configuration not stated)	i	39%	·	·	·	-14%
CCC(CO)NCc1cc(OC)c(OCC(=O)NCCc2ccccc2)cc1Br (configuration not stated)	-26%	?	4.1µM*	?	4%	-4%
Cc1cccc(N=Cc2[nH]c3ccc(Br)c(Cl)c3c2O)c1	-2%	23%	4%	15µM*	-8%	1%
COc1cc2c(cc1OC)C1OC(c3ccsc3)(C2)Oc2cc(C)oc(=O)c21 (configuration not stated)	·	·	1.7µM*	?	22%	·
CC(C)N(Cc1ccccc1)C(=O)COc1ccccc1	·	11%	?	-5%	2%	·
Cc1ccc(N(C)S(=O)(=O)c2ccc3c(c2)NC(=O)C(C)S3)cc1 (configuration not stated)	-6%[7.34 µM]	?	?	3.3µM*	19%	0%[7.34 µM]
Cc1ccc(OCC(=O)N/N=C2\CCOc3c(C)cccc32)cc1	·	8%	69%	7%	-3%	·
Cc1sc(NC(=O)c2ccc(Br)s2)c(C(N)=O)c1C	·	11µM*	·	214%	-9%	·
CCOC(=O)c1cn(-c2c(Cl)cccc2Cl)c2cc(Cl)c([N+](=O)[O-])cc2c1=O	?	?	8.3µM*	13µM*	-2%	?
Cc1c(Cl)cccc1NC(=O)c1cc(-c2cccc(Cl)c2)on1	-5%	·	·	·	·	2%
Cc1nnc(SCC(=O)Nc2nsc(-c3ccccc3)n2)s1	·	?	7.4µM*	26%	3%	·
Cc1cccc(-c2sc(Nc3ccccc3)n[n+]2-c2ccc(F)cc2)c1	i	1%	?	15%	-2%	-3%
O=[N+]([O-])c1ccccc1/C=C/CN1CCCCC1	-14%	·	4%	7%	4%	-1%
O=C(Nc1ccccc1N1CCOCC1)c1ccc(F)c(S(=O)(=O)N2CCOCC2)c1	·	9%	2.1µM*	?	·	·
CC1CC(C#N)N(N(C)C)C1=C(C#N)C#N (configuration not stated)	-7%	13%	23%	6%	-5%	-9%
Cc1n[nH]c(=S)n(/N=C/c2cccs2)c1=O	-4%[7.34 µM]	11%	?	0.93µM*	6%	-9%[7.34 µM]
Cc1ccc(C(=O)CSc2nc(-c3ccccc3)cc(=O)[nH]2)cc1	i	-13%	-5%	?	6%	-4%
CN(C)CCOc1nc(-c2ccccc2)nc2c1oc1ccccc12	·	?	10µM*	9.3µM*	-52%	1%
O=C(NCc1ccco1)c1ccc(Cn2c(=O)c3ccccc3n(Cc3cccc(Cl)c3)c2=O)cc1	·	?	·	·	11%	·
CCOc1cccc(=O)c2c(C)n(CC(=O)c3ccccc3)c(C)c12	2%	?	44%	8.3µM*	17%	-11%
O=[N+]([O-])c1ccc(N2CCN(C(=S)NCc3ccc(Cl)cc3)CC2)cc1	-27%	11µM*	2%	?	?	?
Cc1nc2ccccn2c1C(=O)N/N=C/c1ccccc1	·	8%	38%	-5%	0%	·
SMILES	Vaccinia mCherry	HCV inhibitor	Pf growth 96h	Pf growth 48h	NS1 inh	VACV Venus inh
COc1cccc(-c2nc(CS(=O)CC(=O)NCCCOC(C)C)c(C)o2)c1 (configuration not stated)	·	3%	0%	16%	3%	·
Cc1cc2c(cc1C)C(c1ccccc1Br)CC(=O)N2 (configuration not stated)	-19%	0%	-28%	-21%	0%	-27%
CC(C)Oc1ccc(C(=O)Nc2ncn[nH]2)cc1	-8%	0%	10µM*	52%	-4%	1%
CN(C)c1ccc(S(=O)(=O)N(C)C)cc1NC(=O)Cc1cccc2ccccc12	-2%	?	?	?	12%	-17%
COc1cc2nc(Nc3ccc(C)c(C)c3)nc(N)c2cc1OC	-27%	?	1%	0.52µM*	-2%	?
CC(C)CCN1CC(O)=C(c2nc3ccccc3[nH]2)C1=N	·	9%	·	17%	-3%	·
Cc1ccccc1CN1C(=O)Nc2ccccc2C(=O)N1C(C)(C)C	-5%	4%	·	-5%	-3%	-8%
COc1ccc(CN2C(=O)c3ccccc3C2=O)cc1	-11%	4%	0%	?	-16%	-25%
COc1ccc(CCNC(=O)c2ccc(Cl)c(S(=O)(=O)N3CCCCCC3)c2)cc1	·	2.8µM*	?	?	·	·
O=C(Nc1cccc(Cl)c1Cl)C1CC(=O)N(c2ccc(Br)cc2)C1 (configuration not stated)	-29%	?	10µM*	0%	8%	?
COc1ccc(C(=O)N2CCN(c3ccc(NC(=O)c4cccs4)cc3)CC2)cc1	-2%	?	?	?	7%	-15%
Cc1cccn2c(CNC3CCCc4ccccc43)c(C(=O)N3CCOCC3)nc12 (configuration not stated)	·	-16%	?	-22%	0%	·
CCCC[C@]12Cc3cc(C#N)ccc3C(O1)c1c(cc(C)n(-c3ccccc3)c1=O)O2	·	·	?	?	23%	·
CC(C)CN(C(=O)c1ccc(=O)n(C)n1)c1c(N)n(Cc2ccccc2)c(=O)[nH]c1=O	-10%	3%	3%	-19%	·	-8%
O=C(Nc1ccc(OC(F)F)c(Cl)c1)Nc1ccc2c(c1)OCO2	·	18µM*	·	?	-5%	·
CCn1c(SCC(=O)N2CCC(C)CC2)nc2c(c1=O)SC(C)C2 (configuration not stated)	·	-5%	6.6µM*	?	-34%	·
Cc1cc(C(=O)COC(=O)c2ccc(N)c([N+](=O)[O-])c2)c(C)n1-c1ccc2c(c1)OCO2	·	2µM*	4.7µM*	13µM*	19%	·
C=CCN1C(=O)C2(OCCCO2)c2cccc(C)c21	·	8%	-26%	25%	4%	·
CC(=O)Nc1ccc2nc(NC(=O)CS(=O)(=O)c3ccc(C)cc3)sc2c1	-11%	·	·	·	·	-8%
COc1ccc(N2CCN(C(=O)Cc3cccs3)CC2)cc1	i	0%	·	11%	-57%	-6%
COc1ccc2oc(C(=O)Nc3ccc(S(=O)(=O)N(C)C4CCN(C)CC4)cc3)c(C)c2c1	·	11µM*	?	5.9µM*	2%	·
